From PubChem
Tat transport – E. coli Tat export inhibitors, primary screen, MC4100, TorA-mCherry reporter, fluorescence, single point | inhibition, % at 10 µM | 340,000 tested, 0.036% active | AID 488895, 2010;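 active = mean replicate inhibition at least 50% and at least half of replicates individually reaching 50%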;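 also: exported cargo escapes ClpAP degradation while cytoplasmic cargo is degraded and loses fluorescence; 0% = median of neutral control wells and 100% = median of NaSCN control wells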
E coli growth-1 – E. coli V3065 growth inhibition, primary screen, counter-screen for AddAB inhibitor project, absorbance, OD600; 18 h; inhibition, % at 11.9 µM; 330,000 tested, 0.27% active;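 active = inhibition above the campaign's mean inhibition across all tested compounds plus 3 SD, cut at about 9.9% in these data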;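 also: uninfected addAB+ strain grown without phage in ampicillin broth; 0% = DMSO wells and 100% = ciprofloxacin 0.95 µg/ml wells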
phage Ecoli inh – growth loss of phage-infected E. coli, primary screen, RecBCD inhibitor project, absorbance, with phage, HTS. inhibition, % at 11.9 µM. 360,000 tested, 0.26% active; in the data active = inhibition above about 11%
AddAB inh – growth inhibition of E. coli expressing H. pylori AddAB, primary screen, AddAB inhibitor project, absorbance. inhibition, % at 11.9 µM. 330,000 tested, 0.29% active; in the data active = inhibition above about 12%;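 also: 0% = vehicle wells of infected cells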
E coli growth-2 – E. coli growth inhibition, primary screen, OD600 | Escherichia coli growth, 23 h; hits give low values | 330,000 tested, 0.21% active | OD600 absorbance (concentration not given with the values);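 active = OD600 absorbance below the run mean of sample wells minus 3.6 SD, in any replicate, cut at about 0.56 in these data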
AddAB conf – growth loss of phage-infected E. coli expressing H. pylori AddAB, confirmation, AddAB inhibitor project, absorbance, E. coli V3065, T4 phage, triplicate. shares compounds with AddAB inh. OD; T4 phage with gene 2 nonsense mutations. inhibition, % at 11.9 µM. 880 tested, 64% active. AID 488942, 2010;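 active = mean inhibition above a set limit taken from the earlier primary screen, cut at about 13% in these data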;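 also: higher means less bacterial growth since AddAB block lets phage replicate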
RecBCD counter – growth loss of RecBCD+ E. coli with mutant T4 phage, counter-screen for AddAB inhibitor project, absorbance, V66 E. coli; shares compounds with AddAB inh; OD growth; inhibition, % at 11.9 µM; 880 tested, 73% active;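 active = mean inhibition above the mean of solvent-only control wells plus 3 SD, cut at about 4% in these data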;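 also: optical density read after an 18 h incubation at 37 °C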
Bact viability – bacterial viability inhibition counter-screen, confirmation, counter-screen for AddAB inhibitor project, absorbance. shares compounds with AddAB inh. absorbance (AddAB counterscreen). inhibition, % at 11.9 µM. 880 tested, 35% active. AID 488956, 2010; in the data active = inhibition above about 25%
RecBCD conf – growth loss of phage-infected RecBCD+ E. coli, confirmation, RecBCD inhibitor project, absorbance, E. coli V66, T4 gene 2 phage; inhibition, % at 11.9 µM; E. coli V66 + T4 2- phage, growth OD; 890 tested, 45% active; AID 651982, 2013; shares compounds with phage Ecoli inh;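 active = mean inhibition over triplicates exceeding the hit threshold derived in the original primary screen, cut at about 11% in these data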
Ecoli viability – E. coli viability inhibition, counter-screen for RecBCD inhibitor project, absorbance, high throughput | shares compounds with phage Ecoli inh | absorbance (OD) growth | inhibition, % at 11.9 µM | 890 tested, 29% active; in the data active = inhibition above about 20%;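 also: E. coli strain V66 grown with compound alone and no phage infection; 0% = bacteria with DMSO vehicle only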
AddAB counter – growth loss of phage-infected AddAB-carrying E. coli, confirmation, counter-screen for RecBCD inhibitor project, absorbance, E. coli V3065, T4 phage; inhibition, % at 11.9 µM; AID 651984, 2013; shares compounds with phage Ecoli inh; E. coli expressing H. pylori AddAB + T4 phage, OD growth; gene 2 mutant T4, recBCD-deleted host; 890 tested, 45% active;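 active = mean inhibition above the solvent-only control wells' mean plus 3 SD, cut at about 22% in these data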;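 also: higher means less bacterial growth from phage killing when AddAB is blocked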
The depositor's hits bear a star; / = not tested or not shown. The list is not random: actives were taken first. Their share in the collection is about 0.5%.

SMILES	Tat transport	E coli growth-1	phage Ecoli inh	AddAB inh	E coli growth-2	AddAB conf	RecBCD counter	Bact viability	RecBCD conf	Ecoli viability	AddAB counter
CN1CCN(C(c2ccc(C(F)(F)F)cc2)c2cc(Cl)c3cccnc3c2O)CC1 (configuration not stated)	/	23*	24*	18*	/	14*	14*	10	6	6	9
O=C(NNC(=S)NCc1ccc(Cl)cc1)c1ccc2c(c1)OCO2	-7	1	0	-2	0.65	/	/	/	/	/	/
CC(=O)Nc1ccc(C(=O)CSc2nc3ccccc3n2CC(=O)N2CCCC2)cc1	3	1	0	0	0.7	/	/	/	/	/	/
N#C/C(N=Nc1ccccc1O)=N\Nc1ccccc1O	-3	22*	30*	23*	/	89*	27*	94*	25*	25*	94*
CCCCC1C(C#N)=C(C)NC2=C1C(=O)CC(C)(C)C2 (configuration not stated)	-2	1	2	1	0.7	/	/	/	/	/	/
COc1ccc(N/N=C(/N=Nc2nc(C)cc(=O)[nH]2)c2ccccc2)cc1	-17	20*	22*	19*	/	24*	20*	21	14*	13	19
CCN(CC)c1ccc(/C=N/NC(=O)c2cccc(S(=O)(=O)Nc3ccccc3OC)c2)c(O)c1	-4	33*	28*	32*	/	21*	26*	19	19*	24*	28*
O=S(=O)(NCc1cccs1)c1ccc(Br)s1	/	0	/	-1	/	/	/	/	/	/	/
O=C1C2CCCN2C(c2ccc(F)c(F)c2)N1c1cccc(Cl)c1 (configuration not stated)	-7	1	0	2	0.72	/	/	/	/	/	/
CCn1cc(C(=O)NCCCO)c(=O)c2cc(F)c(N3CCN(C)CC3)cc21	94*	99*	100*	99*	0.071*	100*	99*	100*	99*	100*	98*
CCCCC(=O)NC(c1cccs1)c1cc(Cl)c2cccnc2c1O (configuration not stated)	-5	18*	17*	16*	0.66	21*	17*	16	11	11	19
Cc1ccnc(NC(=O)CCS(=O)(=O)c2ccccc2)c1	-2	0	3	2	0.61	/	/	/	/	/	/
CCn1nc(C(=O)O)c(=O)c2cc3c(cc21)OCO3	28	98*	53*	96*	0.058*	99*	98*	101*	90*	99*	99*
Cc1ccc(OCc2n[nH]c(=S)n2-c2ccc(Br)cc2)cc1	-11	-1	3	-2	0.69	/	/	/	/	/	/
